# Reference: PubChem BioAssay AID1259400 (National Center for Advancing Translational Sciences (NCATS), 2018)
# Among all 350,000 compounds or so, about 2,100 (0.6%) were called active. Inconclusive results (about 1%) are left out. This excerpt belongs to a sample that is enriched for actives. A number with no mark means an inactive call.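 Rule for the calls: active = activity change of -60% or lower, but not beyond a set lower limit; inconclusive = change between -60% and -40%, or beyond the set limit; inactive = change above -40%.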
# Biological target: Relaxin receptor 1 (Homo sapiens) (UniProt Q9HBX9)
# Sequence (Q9HBX9 whole entry, looked up): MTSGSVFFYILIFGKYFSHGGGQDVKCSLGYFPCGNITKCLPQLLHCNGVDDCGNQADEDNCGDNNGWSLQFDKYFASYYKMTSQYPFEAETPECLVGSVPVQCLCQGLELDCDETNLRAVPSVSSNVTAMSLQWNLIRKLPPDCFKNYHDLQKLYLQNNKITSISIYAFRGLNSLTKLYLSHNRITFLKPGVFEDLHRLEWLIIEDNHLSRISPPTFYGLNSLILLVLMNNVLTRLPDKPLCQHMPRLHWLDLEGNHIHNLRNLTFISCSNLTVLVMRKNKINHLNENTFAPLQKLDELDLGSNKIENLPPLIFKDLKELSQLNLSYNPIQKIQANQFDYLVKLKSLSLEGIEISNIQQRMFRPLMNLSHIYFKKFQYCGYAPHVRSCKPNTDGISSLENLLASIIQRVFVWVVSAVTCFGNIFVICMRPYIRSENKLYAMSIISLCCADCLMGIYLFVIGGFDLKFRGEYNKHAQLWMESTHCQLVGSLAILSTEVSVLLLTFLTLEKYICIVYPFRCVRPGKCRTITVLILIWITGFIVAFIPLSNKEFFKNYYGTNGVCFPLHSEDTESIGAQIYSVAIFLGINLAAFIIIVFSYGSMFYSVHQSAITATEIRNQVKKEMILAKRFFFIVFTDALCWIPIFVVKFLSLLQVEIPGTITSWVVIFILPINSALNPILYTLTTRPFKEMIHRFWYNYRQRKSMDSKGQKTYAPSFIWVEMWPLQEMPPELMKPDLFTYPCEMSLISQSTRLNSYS
# Experiment: qHTS Assay for Antagonists of the Relaxin Receptor RXFP1
# Settings: HEK293-RXFP1, relaxin-stimulated cAMP HTRF, 30 min; at 57.5 µM; stronger effect = lower value
# % is set by controls: 0 for no effect and ±100 for the full control effect.
row,Compound,"activity change, negative = inhibition"
1,Cc1ccc(C)c(N2CCN(C(=O)Cn3nc(C)c4sc5ccccc5c4c3=O)CC2)c1,-3.69%
2,Cc1nnc(N/N=C/C2CC=CCC2)[nH]c1=O (stereo not drawn),-71.6% (active)
3,CCOc1ccc(-c2cc(C)n3nc(C(=O)Nc4ccc(C)c(C)c4)cc3n2)cc1,-24%
4,CCOC(=O)N1CCc2c(sc(NCc3cccc(F)c3)c2C(=O)Nc2ccccc2OCC)C1,-69.1% (active)
5,CCCCN1C(=O)C(C)=C(C)C1OCCc1ccc(OC)c(OC)c1 (stereo not drawn),-1.03%
6,Cc1nnc(N/N=C/c2ccccn2)[nH]c1=O,5.71%
7,Cc1ccc(CN(C(=O)COc2ccc(Cl)cc2C)C2CCS(=O)(=O)C2)o1 (stereo not drawn),-6.16%
8,Cc1ccccc1OCc1ccc(-c2nc(C#N)c(N3CCCCC3)o2)o1,-8.24%
9,O=C(OCC(O)C(O)COC(=O)c1ccccc1)c1ccccc1 (stereo not drawn),-12.8%
10,CCCCNC(=O)c1ccc(-n2c(=S)[nH]c3ccccc3c2=O)cc1,-80.7% (active)
11,COc1ccccc1C(=O)Nc1c(C(=O)N(C)Cc2ccccc2)sc2nc(C)c(Cl)c(C)c12,-8.81%
12,COC(=O)/C=C\C(=O)Nc1cccc([N+](=O)[O-])c1,-90.5% (active)
13,COC(=O)Nc1nc2ccc(C(=O)C3CC3)cc2[nH]1,14.8%
14,O=C(N/N=C/c1ccc(O)c(O)c1)C1c2ccccc2Oc2ccccc21,-17.9%
15,CCc1ccc(N2C(=O)CN(S(=O)(=O)CC)CC2(C)C(=O)NC2CCCCC2)cc1 (stereo not drawn),4.08%
16,CN1CCN(CCCNC(=O)c2ccc(/C=C3\Oc4ccccc4N(Cc4ccc(Cl)cc4)C3=O)cc2)CC1,6.65%
17,Cc1ccc(Cl)cc1N1CCN(C(=O)c2cccn3c(=O)c4cc(Cl)ccc4nc23)CC1,3.52%
18,O=C(NCCCO)c1nn(-c2ccc(Cl)cc2)nc1CO,-16.3%
19,Cc1noc(/C=C/N(C)C)c1S(=O)(=O)N1CCCC(C(=O)Nc2cccc(F)c2)C1 (stereo not drawn),-3.51%
20,CCCC12CN3CC(CCC)(CN(C1)C3c1c[nH]c3ccc(OC)cc13)C2=O (stereo not drawn),-18.6%
21,CC(C)(C)c1ccc(S(=O)(=O)Nc2ccc(O)c(Sc3nc4ccccc4s3)c2)cc1,-31%
22,Cc1cccc(N2CCN(C(=O)C3CCN(S(=O)(=O)c4cnc[nH]4)CC3)CC2)c1C,-5.38%

row,Compound,"activity change, negative = inhibition"
1,NNc1nc2c(Cl)cccc2s1,-80.1% (active)
2,COc1cccc2sc(N(CCCN(C)C)C(=O)C(c3ccccc3)c3ccccc3)nc12,-77.3% (active)
3,O=C(CC1N=C2c3ccccc3N=C(SCc3ccc(F)cc3)N2C1=O)NCc1cccs1 (stereo not drawn),-7.63%
4,Cc1ccc(C)c(Cn2c(C(=O)O)c(CNCc3cccs3)c3ccccc32)c1,-81.9% (active)
5,Cc1cccc2sc(N(CCCN(C)C)C(=O)CCS(=O)(=O)c3ccccc3)nc12,10.5%
6,Fc1ccc(Nc2nc(SCc3ccccc3Cl)nc3ccccc23)cc1,-23.1%
7,C=C(C)COc1ccc(-c2ncncc2-c2ccc(OC)cc2)c(O)c1,-10.6%
8,COC(=O)/C=C(/C)N,5.99%
9,CCN1CCN(C(=O)N[C@@H](C(=O)N[C@@H]2C(=O)N3[C@@H]2SC(C)(C)[C@H]3C(=O)O)c2ccccc2)C(=O)C1=O,-3.73%
10,Cc1ccc(Cl)cc1N1CCN(C(=O)c2cnc3c(-c4ccc(F)cc4)c(C)nn3c2C)CC1,-19.1%
11,COc1ccc(N2CCN(C(=O)CCSCc3ccccc3F)CC2)cc1,-7.15%
12,O=C(NCCN1CCOCC1)c1ccc(/C=C2\Sc3ccccc3N(Cc3ccc(F)cc3)C2=O)cc1,-82.1% (active)
13,COc1ccc(OC)c(CNC(=O)c2c3c(nc4ccccc24)C(=O)N(C2CCCCC2)C3)c1,-60.9% (active)
14,CCN1CCN(c2ncnc3c2cnn3-c2ccc(C)c(C)c2)CC1,-9.99%
15,CCN(CC)S(=O)(=O)c1nnc(NC(=O)COc2ccccc2Cl)s1,-10.5%
16,COc1ccc(OC)c(NC(=O)/C=C/c2ccc(C)o2)c1,-0.228%
17,CC1(C)OC[C@@H](COC(=O)CCc2ccc(OC[C@@H](O)CNCCNC(=O)N3CCOCC3)cc2)O1,-4.26%
18,CCN(CC)c1cc(NC2CCCCC2)c2c3c(onc13)-c1ccccc1C2=O,-18.9%
19,Cc1ccccc1NC(=O)CSC(=O)c1ccccc1,-0.348%
20,O=C(NCCN1CCOCC1)/C(=C/c1ccc(F)cc1)NC(=O)c1ccccc1,12.6%
21,O=C(NCc1cccnc1)c1cn(-c2ccccc2)nc1-c1cccs1,-17.9%
22,CCOC(=O)c1c(NC(C)=O)c2c3c(sc2n1Cc1c(C)cc(C)cc1C)CCCC3,-73.1% (active)

row,Compound,"activity change, negative = inhibition"
1,COCc1c(C(=O)N/N=C\c2cccnc2)nnn1-c1nonc1N,-21.1%
2,COc1cccc(C(c2c(O)cc(C)n(Cc3ccco3)c2=O)N2CCN(c3ccccc3)CC2)c1 (stereo not drawn),-4.37%
3,Cc1cccc(N2CCN(C3=C(c4ccccc4)C(=O)c4ccccc43)CC2)c1C,-0.811%
4,CCC1=Nc2cc(C(=O)NCCCN3CCOCC3)ccc2Sc2ccc(Br)cc21,-16.7%
5,CC(C)Cn1c(=O)c2ccccc2n2c(CCC(=O)NCc3ccccn3)nnc12,1.58%
6,Cc1ccnc(SCC(N)=O)n1,-83.8% (active)
7,O=C1CSc2ccc(C(=O)NCc3ccccn3)cc2N1,5.23%
8,CCN(CC)CCCNC(=O)c1ccc2c(=O)n(Cc3ccc4c(c3)OCO4)c(=S)[nH]c2c1,-14.7%
9,COc1ccc(C2Sc3ccccc3NC3=C2C(=O)c2ccccc23)c(OC)c1OC (stereo not drawn),3.16%
10,COC(=O)c1nn(-c2cccc(Cl)c2)ccc1=O,-8.77%
11,CC(NCc1ccccc1OC1CCCC1)c1ccccc1 (stereo not drawn),-60.9% (active)
12,CCOc1ccc(CNC(=O)C2CCCN(S(=O)(=O)N(CC)c3ccc(OCC)cc3)C2)cc1 (stereo not drawn),-7.3%
13,O=C(Nc1c(C(=O)N2CCN(c3ccc(F)cc3)CC2)oc2ccccc12)c1ccco1,-14.5%
14,Cc1nnnn1/C(=C\c1ccccc1)C(=O)OCC(=O)N1CC2(C)CC1CC(C)(C)C2 (stereo not drawn),-62.1% (active)
15,CC(C)c1ccc(C2CC(=O)N3CN(C4CCCCC4)CSC3=C2C#N)cc1 (stereo not drawn),-4.73%
16,Cc1ccc2nc3c(cc(C(=O)NC4CCCCC4)c(=N)n3C(C)C)c(=O)n2c1,-8.15%
17,COc1ccc(OCC(O)CNCCNc2nccc(C(F)(F)F)n2)cc1 (stereo not drawn),6.63%
18,O=C(NNC(=O)c1ccc(-c2ccccc2)cc1)Nc1ccccc1,-86.2% (active)
19,Cc1cc(-c2ccccc2)n2nc(-c3ccccc3)cc2n1,-15.7%
20,CCn1c(C)c(C)c2cc(C(=O)NCCc3cc(OC)ccc3OC)ccc21,-30.2%
21,COc1cc(CNC2CCCCC2)c(Br)cc1OC1CCCC1,-7.24%
22,Cc1ccn2c(-c3csc(Nc4ccc(C(=O)O)cc4)n3)c(C)nc2c1,6.41%

row,Compound,"activity change, negative = inhibition"
1,CCC1(CC)Cc2ccccc2-c2nc(CCl)[nH]c(=O)c21,-80.4% (active)
2,O=C(C[n+]1ccc2c(c1)nnn2-c1ccccc1)c1ccc(Cl)cc1,-11.1%
3,CCc1cccc(C)c1Nc1c(-c2ccc(N(C)C)cc2)nc2ncccn12,-15.1%
4,CCOc1ccccc1C(=O)Nc1ccc(S(=O)(=O)N2CCCCC2c2cccnc2)cc1 (stereo not drawn),-12.4%
5,COc1ccc(OC)c(C(=O)NC2CCCc3c2cnn3-c2cc(C)cc(C)c2)c1 (stereo not drawn),2.28%
6,NCC[C@H](O)C(=O)N[C@@H]1C[C@H](N)[C@@H](O[C@H]2O[C@H](CN)[C@@H](O)[C@H](O)[C@@H]2O)[C@H](O)[C@@H]1O[C@H]1O[C@H](CO)[C@@H](O)[C@H](N)[C@@H]1O,-6.65%
7,COC(=O)C(NC(C)=O)(Nc1nc2c(s1)CCCC2)C(F)(F)F (stereo not drawn),-2.87%
8,C[N+](C)(CCOc1ccccc1)Cc1cccs1 (tested in a mixture with another compound),10.6%
9,CCOC(=O)c1c(NC(=O)CSc2nccc(=O)[nH]2)sc(C)c1C,-91.3% (active)
10,CCOC(=O)c1c(C)[nH]c(CCC(=O)NCCCN2CCN(c3cc(C)ccc3C)CC2)c1C,-33.7%
11,Cc1ccc(NC(=O)CCCn2c(=O)c3cccn3c3ccccc32)cc1Cl,-24.4%
12,Cc1nnc(Nc2ccccc2F)s1,3.61%
13,CCn1cc(C(=O)N2CCN(c3cc(Cl)ccc3C)CC2)c(=O)c2cc(S(=O)(=O)N3CCCC3)ccc21,-1.04%
14,COc1cc(OC)c(NC(=O)N2CC3CCCN3c3ccccc32)cc1Cl (stereo not drawn),-23.5%
15,CC(=O)c1ccc(NC(=O)CSc2c(C(C)C)cnc3c2c(=O)n(C)c(=O)n3C)cc1,3.09%
16,CCOC(=O)c1cc(-c2ccccc2)n(-c2cccc(C(=O)Nc3cc(OC)cc(OC)c3)c2)c1C,-10.5%
17,Cc1ccc2nc(-c3ccc(O)cc3)c(Nc3ccc4c(c3)OCO4)n2c1,15.3%
18,Cc1ccc(-n2nc(CO)c(C(=O)NCCc3ccccc3)n2)cc1,-19.5%
19,COc1ccc(CNC(=O)CCn2cccc2)cc1,-6.31%
20,CCC(CC)NC(=O)/C=C/c1cccc([N+](=O)[O-])c1,5.58%
21,O=C(CCl)Nc1ccc(Sc2ccc(NC(=O)CCl)cc2)cc1,-96.8% (active)
22,O=C(CN1CCOCC1)Nc1cccc([N+](=O)[O-])c1,-13.2%
